Bioassay records: PubChem, National Center for Advancing Translational Sciences (NCATS)
RORgamma inh – blocks mouse ROR gamma transcriptional activity | hit rate 5.4% among 310,000 | P51450 | Drosophila S2 Gal4-RORgamma UAS-luciferase reporter, 20 h | Potency, µM (top dose mostly 53.6 µM), for the others: at the highest dose activity change, negative = inhibition, actives largely listed as inhibitors; further: nearly all actives have a fitted effect of over 60% in size
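Luminescence from a UAS-regulated Photinus luciferase reporter in stably transfected Drosophila Schneider cells is measured; decreased signal marks ROR gamma inhibition. Fusion expression is induced by 700 uM copper sulfate for 20 hr.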
DT40 TDP1 no CPT – qHTS for Inhibitors of human tyrosyl-DNA phosphodiesterase 1 (TDP1): qHTS in cells in absence of CPT; AID 686978, 2013; hit rate 15% among 420,000; Potency, µM (doses to about 46.2 µM), inactives show at the top dose activity change, negative = growth inhibition, actives largely listed as inhibitors; DT40 Tdp1-/- hTDP1 cells, no CPT, ATP luminescence, 48 h; further: nearly all actives have a fitted effect of over 55% in size
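Chicken DT40 Tdp1-/- cells complemented with human TDP1, screened without camptothecin (DMSO vehicle only), 400 cells/well. Compounds pin-transferred, cells incubated at 37 °C for at least 48 hr. Growth read as ATP-dependent luminescence (CellTiter-Glo, 30 min at RT).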
12-LOX inh – ALOX12 (human) lipoxygenase inhibition. Potency, µM (top dose mostly 108 µM), without a hit: at the highest dose activity change, negative = inhibition, usual class: inhibitors. hit rate 1.1% among 580,000. purified 12hLO, xylenol orange hydroperoxide absorbance. AID 1671190. P18054
Target sequence (P18054 whole entry, looked up): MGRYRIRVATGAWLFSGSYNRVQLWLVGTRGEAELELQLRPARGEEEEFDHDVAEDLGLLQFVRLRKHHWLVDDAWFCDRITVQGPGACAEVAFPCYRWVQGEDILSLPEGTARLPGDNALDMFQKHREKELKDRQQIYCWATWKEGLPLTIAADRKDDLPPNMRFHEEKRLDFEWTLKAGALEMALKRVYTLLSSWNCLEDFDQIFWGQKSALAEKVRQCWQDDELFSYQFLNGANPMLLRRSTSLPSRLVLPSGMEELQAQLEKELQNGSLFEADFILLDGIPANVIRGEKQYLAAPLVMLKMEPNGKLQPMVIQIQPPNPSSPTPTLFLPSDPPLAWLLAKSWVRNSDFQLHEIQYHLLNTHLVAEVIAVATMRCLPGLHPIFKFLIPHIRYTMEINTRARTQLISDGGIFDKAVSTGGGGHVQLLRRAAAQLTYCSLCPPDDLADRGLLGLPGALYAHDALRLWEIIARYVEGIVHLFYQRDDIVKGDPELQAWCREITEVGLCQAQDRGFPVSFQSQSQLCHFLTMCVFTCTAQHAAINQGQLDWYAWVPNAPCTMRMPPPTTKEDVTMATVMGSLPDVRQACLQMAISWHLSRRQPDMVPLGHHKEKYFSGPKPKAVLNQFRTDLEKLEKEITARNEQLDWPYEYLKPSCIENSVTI
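Purified human 12hLO (150 nM final) in 25 mM Hepes, 0.01% Triton X-100, pH 7.0 was preincubated 15 min at room temperature with compound. Then 40 uM arachidonic acid was added, 30 min. Hydroperoxide was read by Fe-XO absorbance ratio 573/405 nm.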
VP16 counter – inhibits Gal4-VP16 luciferase reporter, ROR gamma counter-screen. hit rate 3.5% among 310,000. Drosophila S2 Gal4-VP16 UAS-luciferase, luminescence, 20 h. Potency, µM (series often up to 53.6 µM), for inactives: at the top dose activity, negative = inhibition, actives largely listed as inhibitors. AID 2546;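 further: Gal4-VP16 expression switched on by copper sulfate through the metallothionein promoter; nearly all actives have a fitted effect of over 50% in size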
ELG1 repair inh – blocks ELG1-dependent DNA repair in HEK293T cells; HEK293T ELG1-luciferase reporter, luminescence, 16 h; DNA damage induced by 5-fluorouridine; Potency, µM (doses to about 46.1 µM), inactives show at the top dose activity change, negative = inhibition, most hits filed as inhibitors; AID 504467; hit rate 2.3% among 330,000; further: nearly all actives have a fitted effect of over 55% in size
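5-Fluorouridine DNA damage + compound/DMSO, 2,000 cells/well, 16 h, 37 °C/5% CO2. ONE-Glo, 30 min RT, luminescence. Readout = decrease in reporter signal.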
DT40 TDP1 CPT – growth inhibition of DT40 Tdp1-/-;hTDP1 cells with camptothecin (screen for TDP1 inhibitors). chicken DT40 Tdp1-/-;hTDP1 cells + 20 nM CPT, ATP luminescence, 48 h. Potency, µM (top dose mostly 46.2 µM), for inactives: top-dose activity change, negative = growth inhibition, actives largely listed as inhibitors. hit rate 12% among 420,000. AID 686979; further: nearly all actives have a fitted effect of over 55% in size
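Cell growth measured by CellTiter-Glo luminescence after a minimum 48 h, 37 C compound exposure with 20 nM CPT in Tdp1-knockout DT40 cells stably expressing hTDP1, seeded 400/well; qHTS titration format.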
ELG1 FLuc counter – luciferase inhibition in cell-free luciferin readout for ELG1 hits; hit rate 3% among 350; shares compounds with ELG1 repair inh; cell-free firefly luciferase luminescence counter-screen, ViewLux; Potency, µM (top dose mostly 46.1 µM), inactives show top-dose activity change, negative = inhibition, hits mostly inhibitors
ELG1-Luc inh – human ELG1 repair inhibition, luciferase-tagged ELG1 confirmation; shares compounds with ELG1 repair inh; HEK293T ELG1-luciferase levels, luminescence; cells co-treated with 5-fluorouridine; Potency, µM (highest dose often 46.1 µM), without a hit: at the top dose activity change, negative = inhibition, hits mostly inhibitors; hit rate 68% among 670; AID 624248; further: nearly all actives have a fitted effect of over 55% in size
ELG1-Luc MMS – MMS-stimulated human ELG1 repair inhibition, confirmed | shares compounds with ELG1 repair inh | Potency, µM (doses to about 46.1 µM), without a hit: at the highest dose activity change, negative = inhibition, actives largely listed as inhibitors | HEK293T luciferase-tagged ELG1 level, MMS stimulated | hit rate 53% among 670; further: nearly all actives have a fitted effect of over 60% in size
ELG1 5FU viab – confirmation of ELG1 repair inhibitors: viability with 5FU; shares compounds with ELG1 repair inh; cell viability with 5-FU, ELG1-dependent repair; Potency, µM (top dose mostly 46.1 µM), inactives show top-dose activity change, negative = viability loss, usual class: cytotoxic; 670 tested, under 10 active; AID 624250;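 further: ELG1-luc HEK293T cells cotreated with 5-fluorouridine at 10 µM final; viability measured 16 h after compound addition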
ELG1 MMS viab – confirmation of ELG1 repair inhibitors: viability with MMS; shares compounds with ELG1 repair inh; Cell viability with MMS, ELG1-dependent DNA repair; Potency, µM (series often up to 46.1 µM), for inactives: at the top dose activity change, negative = viability loss, actives largely listed as cytotoxic; hit rate 33% among 670; AID 624251;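 further: ELG1-luc HEK293T cells co-treated with 10 µM MMS; viability read 16 h after compound addition; nearly all actives have a fitted effect of over 60% in size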
Cell viab unstim – unstimulated viability counter-screen for ELG1 repair hits; shares compounds with ELG1 repair inh; cell viability counter-screen, unstimulated, luminescence; Potency, µM (highest dose often 45.9 µM), for the others: at the highest dose activity change, negative = loss of viability, actives largely listed as cytotoxic; hit rate 8% among 900;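 further: compound exposure lasted 16 hours before reading; nearly all actives have a fitted effect of over 55% in size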
FLuc enzyme – counter-screen for ELG1 repair inhibitors: firefly luciferase inhibition; shares compounds with ELG1 repair inh; purified firefly luciferase, luminescence counter-screen; Potency, µM (top dose mostly 57.5 µM), for inactives: at the highest dose activity, negative = inhibition, most hits filed as inhibitors; hit rate 10% among 350; AID 624253
The depositor's hits bear a star. Most compounds without a hit are left out; they make up all but 15% or so of the library. The call rests on the fitted dose curve; in most records, active means well fitted curve in the direction sought with a large enough effect; inconclusive means small, poorly fitted or top-dose-only effect, or another doubt; inactive means no such curve, though single readings can be large; an effect the other way counts as inactive or inconclusive. On the % scale 0 is the no-effect control and ±100 the full control effect; potency means the concentration at half of the fitted maximal effect.

`Nc1ccc(/C=C/c2ccc3cccnc3c2)cc1` gave DT40 TDP1 no CPT 15.8µM*, DT40 TDP1 CPT inconclusive, ELG1 FLuc counter 42.9%, Cell viab unstim -1.3% and FLuc enzyme 0.366µM*.
Screening O=C(NCc1ccccn1)c1ccc([N+](=O)[O-])cc1 returned RORgamma inh -2.9%, DT40 TDP1 no CPT -25.8%, 12-LOX inh 1.6%, VP16 counter -4.7%, ELG1 repair inh 9.3% and DT40 TDP1 CPT -0.6%.
CN1c2ccccc2-c2nc(SCC(=O)Nc3ccccc3Br)ncc2S1(=O)=O was read as 12-LOX inh 6.0%.
Screening COc1ccc(C(=O)c2ccccc2)c2c(O)ccc(C(=O)c3ccccc3)c12 returned RORgamma inh -13.3%, DT40 TDP1 no CPT 16.4µM*, 12-LOX inh 2.0%, VP16 counter 0.8%, ELG1 repair inh inconclusive, DT40 TDP1 CPT inconclusive, ELG1-Luc inh 4.99µM*, ELG1-Luc MMS 1.58µM*, ELG1 5FU viab -2.9%, ELG1 MMS viab 2.23µM* and Cell viab unstim inconclusive.
CN(C(=O)CN1C(=O)c2ccccc2S1(=O)=O)C1CCCCC1 was read as DT40 TDP1 no CPT -13.6%, 12-LOX inh -7.2%, ELG1 repair inh inconclusive, DT40 TDP1 CPT 0.5% and Cell viab unstim -2.1%.
For C[C@@H](C(=O)N1CCN(c2cccc(Cl)c2)CC1)n1cnc2ccccc2c1=O the results were 12-LOX inh 3.0%.
For Cc1ccc(S(=O)(=O)NCCC(=O)N2CCN(Cc3ccccc3)CC2)cc1 the results were RORgamma inh -21.0%, DT40 TDP1 no CPT -25.2%, 12-LOX inh -12.5%, VP16 counter -7.8%, ELG1 repair inh -2.7% and DT40 TDP1 CPT -4.8%.
For COC(=O)Cn1c2[n+](c3ccccc31)CC(O)CS2 (stereo not drawn) the results were RORgamma inh 1.9%, DT40 TDP1 no CPT 7.3%, 12-LOX inh inconclusive, VP16 counter -3.2%, ELG1 repair inh inconclusive, DT40 TDP1 CPT -0.6%, ELG1 FLuc counter 8.3%, ELG1-Luc inh 22.9%, ELG1-Luc MMS 7.7%, ELG1 5FU viab -4.3%, ELG1 MMS viab -0.7%, Cell viab unstim -1.4% and FLuc enzyme 2.4%.
Screening CC(=O)c1cc(F)ccc1OCC(=O)Nc1ccc2c(c1)OCO2 returned DT40 TDP1 no CPT -17.2%, 12-LOX inh 0.4%, ELG1 repair inh inconclusive, DT40 TDP1 CPT -17.6% and Cell viab unstim -9.4%.
`CCN(CC)S(=O)(=O)c1cccc(-n2c(O)c(C=Nc3ccccc3C(=O)O)c3ccccc3c2=O)c1` gave RORgamma inh 19.8%, DT40 TDP1 no CPT 2.06µM*, 12-LOX inh -27.7%, VP16 counter 0.5%, ELG1 repair inh 5.8µM*, DT40 TDP1 CPT 4.11µM*, ELG1-Luc inh 0.353µM*, ELG1-Luc MMS 0.353µM*, ELG1 5FU viab -27.1%, ELG1 MMS viab 0.397µM* and Cell viab unstim 0.445µM*.
`COc1cc(C(=O)NC(=S)Nc2ccccc2N2CCCC2)cc(OC)c1OC` gave RORgamma inh 4.47µM*, DT40 TDP1 no CPT 20.6µM*, 12-LOX inh inconclusive, VP16 counter 3.98µM*, ELG1 repair inh 2.59µM*, DT40 TDP1 CPT inconclusive, ELG1-Luc inh 3.97µM*, ELG1-Luc MMS -18.6%, ELG1 5FU viab inconclusive, ELG1 MMS viab 10.0% and Cell viab unstim inconclusive.
For O=C(N/N=C\c1ccccc1)c1sccc1-n1cccc1 the results were RORgamma inh inconclusive, DT40 TDP1 no CPT -26.6%, 12-LOX inh 21.1%, VP16 counter -9.0%, ELG1 repair inh 26.2% and DT40 TDP1 CPT 3.2%.
For Cc1ccc(NC(=O)c2nccnc2N)cc1C the results were 12-LOX inh -0.4%.
Screening CC(C)CNC(=O)C1CCN(C(=O)N2CC3CC(C2)[C@H]2CCCC(=O)N2C3)CC1 (stereo partly drawn) returned 12-LOX inh 11.9%.
For Fc1ccccc1-c1csc(=Nc2cccnc2)n1CC1CCCO1 (stereo not drawn) the results were RORgamma inh inconclusive, DT40 TDP1 no CPT inconclusive, 12-LOX inh -12.9%, VP16 counter 7.08µM*, ELG1 repair inh inconclusive, DT40 TDP1 CPT inconclusive, ELG1 FLuc counter -12.3%, ELG1-Luc inh inconclusive, ELG1-Luc MMS 22.3µM*, ELG1 5FU viab 8.9%, ELG1 MMS viab 15.8µM*, Cell viab unstim inconclusive and FLuc enzyme -15.4%.
COc1cc(-c2cc(C(=O)Nc3cccc(C(C)=O)c3)c3ccccc3n2)cc(OC)c1OC was read as RORgamma inh 18.0%, DT40 TDP1 no CPT inconclusive, 12-LOX inh 14.7%, VP16 counter -15.4%, ELG1 repair inh 1.64µM*, DT40 TDP1 CPT 6.51µM*, ELG1-Luc inh 0.705µM*, ELG1-Luc MMS 11.2µM*, ELG1 5FU viab inconclusive, ELG1 MMS viab -9.8% and Cell viab unstim inconclusive.
COc1ccc2c(c1)c(CC(=O)Nc1cccc(S(N)(=O)=O)c1)c(C)n2C(=O)c1ccc(Cl)cc1 was read as RORgamma inh 25.9%, DT40 TDP1 no CPT inconclusive, 12-LOX inh -5.1%, VP16 counter -13.0%, ELG1 repair inh 18.3µM*, DT40 TDP1 CPT inconclusive, ELG1 FLuc counter -5.1%, ELG1-Luc inh 14.1µM*, ELG1-Luc MMS 17.7µM*, ELG1 5FU viab inconclusive, ELG1 MMS viab inconclusive, Cell viab unstim inconclusive and FLuc enzyme 4.0%.
